# Laboratory results published in PubChem BioAssay (Tox21).
# Results filed as inconclusive are left out. Where a call stands in place of a potency, no number is given. The source made the active and inactive calls. Unless noted, calls follow the shape of the dose curve; as a rule, active = well fitted curve in the direction sought with a large enough effect in the repeat runs; inconclusive = weak or mixed curves; inactive = no such curve, though single readings can be large; an effect the other way counts as inactive or inconclusive.
# Key:
# [1] = test system: thyroid hormone receptor (rat, GH3 cells); experiment: qHTS assay to identify small molecule agonists of the thyroid receptor (TR) signaling pathway (AID 743066; calls by dose curve)
# [2] = qHTS assay to identify small molecule antagonists of the estrogen receptor alpha (ER-alpha) signaling pathway - cell viability counter screen (AID 743074; calls by dose curve;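 also: HEK293 cells carrying ER-alpha-UAS-bla reporter stimulated with 17beta-estradiol; nearly all actives have a fitted effect of over 45% in size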)
# [3] = qHTS assay to identify small molecule antagonists of the estrogen receptor alpha (ER-alpha) signaling pathway using the BG1 cell line - cell viability counter screen (AID 743081);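 also: compound given together with 17beta-estradiol as the ER stimulus; series mostly up to about 70 µM; nearly all actives have a fitted effect of over 45% in size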
# [4] = qHTS assay to identify small molecule that activate the aryl hydrocarbon receptor (AhR) signaling pathway - cell viability counter screen (AID 743086);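 also: HepG2 liver cells carrying the AhR DRE luciferase reporter; series mostly up to about 70 µM; nearly all actives have a fitted effect of over 45% in size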
# In short: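 HepG2-AhR-luc (HG2L7.5c1) cells, 4000/well, were preincubated 5 h at 37C, exposed to compound in qHTS format for 24 hr at 37C, then given CellTiter-Fluor for 30 min; viability was read as fluorescence in the reporter wells.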
# [5] = biological target: Peroxisome proliferator-activated receptor gamma (Homo sapiens) (UniProt P37231); experiment: qHTS assay to identify small molecule agonists of the peroxisome proliferator-activated receptor gamma (PPARg) signaling pathway (AID 743094; active = well fitted activation curve with a large enough effect in the signal ratio in the repeat runs, not every such curve was filed as active; the % refers to the signal ratio)
# Sequence of Peroxisome proliferator-activated receptor gamma (Homo sapiens) (P37231 whole entry, looked up): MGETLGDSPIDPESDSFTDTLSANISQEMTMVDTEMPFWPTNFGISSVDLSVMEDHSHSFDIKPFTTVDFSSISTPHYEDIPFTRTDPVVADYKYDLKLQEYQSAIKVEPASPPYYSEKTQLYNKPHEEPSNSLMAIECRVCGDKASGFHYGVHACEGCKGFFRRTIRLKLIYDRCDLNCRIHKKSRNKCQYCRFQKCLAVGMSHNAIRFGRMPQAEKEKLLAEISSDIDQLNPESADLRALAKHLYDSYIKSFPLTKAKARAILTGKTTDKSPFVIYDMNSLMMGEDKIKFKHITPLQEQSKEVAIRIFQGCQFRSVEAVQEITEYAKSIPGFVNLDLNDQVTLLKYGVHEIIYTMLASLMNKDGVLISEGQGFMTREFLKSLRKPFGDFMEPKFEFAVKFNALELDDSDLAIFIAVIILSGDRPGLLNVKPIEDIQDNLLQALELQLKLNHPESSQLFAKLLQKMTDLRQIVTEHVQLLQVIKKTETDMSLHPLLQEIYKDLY
# In short: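 Agonism was assessed in a beta-lactamase reporter system, HEK293H cells with a stably integrated UAS-bla construct under PPARg control; the 17 h treatment at 37C preceded a 1 h room-temperature FRET substrate read.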
# [6] = qHTS assay to identify small molecule antagonists of the peroxisome proliferator-activated receptor gamma (PPARg) signaling pathway - cell viability counter screen (AID 743194); also: nearly all actives have a fitted effect of over 55% in size; also: potency is read from the fitted curve at half-maximal effect
# In short: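 PPARg-UAS-bla HEK293H cells were plated, rested 5 h at 37 C, then treated with compounds plus rosiglitazone (50 nM final) for 17 h at 37 C; viability was then read by CellTiter-Glo luminescence after 30 min at room temperature.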
# [7] = qHTS assay for small molecule agonists of the antioxidant response element (ARE) signaling pathway (AID 743202; active = well fitted activation curve with a large enough effect in the signal ratio in the repeat runs, not every such curve was filed as active; the % refers to the signal ratio; also: potency is read from the fitted curve at half-maximal effect)
# In short: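 Following a 16 h, 37 C exposure of reporter HepG2 cells (ARE-driven beta-lactamase, 2,000 cells/well) to compounds, FRET substrate was applied for 2 h at room temperature and fluorescence intensity recorded.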
# [8] = qHTS assay for small molecule agonists of the antioxidant response element (ARE) signaling pathway - cell viability counter screen (AID 743203; calls by dose curve; also: nearly all actives have a fitted effect of over 55% in size; also: potency is read from the fitted curve at half-maximal effect)
# In short: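 ATP content via CellTiter-Glo luminescence served as the viability measure. Cells: ARE-bla HepG2, 2,000 per well. Exposure: 16 hrs, 37C/5% CO2.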
# [9] = qHTS assay for small molecule activators of the heat shock response signaling pathway - cell viability counter screen (AID 743209); also: nearly all actives have a fitted effect of over 50% in size; also: potency is read from the fitted curve at half-maximal effect
# In short: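 Compounds dissolved in DMSO were added to overnight-plated HSE-bla HeLa cells and left 5 h at 37 C. Cell viability was quantified by luminescence using CellTiter-Glo.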
# [10] = qHTS assay for small molecule activators of the heat shock response signaling pathway (AID 743210; active = well fitted activation curve with a large enough effect in the signal ratio in the repeat runs, with a control signal flat, not every such curve was filed as active; the % refers to the signal ratio; also: series mostly up to about 63 µM)
# In short: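 Heat shock element–beta-lactamase HeLa reporter cells; qHTS with compounds for 5 h at 37 C; detection by FRET substrate fluorescence after 2.5 h at RT.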
# Aromatase (Homo sapiens) = Aromatase (Homo sapiens) (UniProt P11511); experiment: qHTS assay to identify aromatase inhibitors (AID 743083); also: nearly all actives have a fitted effect of over 55% in size; also: potency is read from the fitted curve at half-maximal effect
# Sequence of Aromatase (Homo sapiens) (P11511 whole entry, looked up): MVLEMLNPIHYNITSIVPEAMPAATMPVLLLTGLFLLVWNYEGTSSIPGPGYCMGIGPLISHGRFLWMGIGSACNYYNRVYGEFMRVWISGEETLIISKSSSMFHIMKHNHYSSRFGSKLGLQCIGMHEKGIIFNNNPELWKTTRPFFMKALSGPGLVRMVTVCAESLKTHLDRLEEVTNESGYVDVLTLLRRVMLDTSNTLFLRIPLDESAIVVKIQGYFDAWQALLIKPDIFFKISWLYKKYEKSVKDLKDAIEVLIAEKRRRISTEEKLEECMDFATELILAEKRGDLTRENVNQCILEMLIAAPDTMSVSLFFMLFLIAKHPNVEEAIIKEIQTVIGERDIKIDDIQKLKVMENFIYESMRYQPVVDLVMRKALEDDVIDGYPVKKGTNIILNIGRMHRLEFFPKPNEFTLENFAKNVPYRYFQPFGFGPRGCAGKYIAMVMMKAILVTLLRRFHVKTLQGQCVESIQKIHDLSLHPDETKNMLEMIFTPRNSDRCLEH
# [11] = qHTS assay to identify aromatase inhibitors - cell viability counter screen (AID 743084);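 also: cells stimulated with testosterone during compound exposure; nearly all actives have a fitted effect of over 55% in size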
# [12] = biological target: Aryl hydrocarbon receptor (Homo sapiens) (UniProt P35869); experiment: qHTS assay to identify small molecule that activate the aryl hydrocarbon receptor (AhR) signaling pathway (AID 743085); also: nearly all actives have a fitted effect of over 15% in size; also: potency is read from the fitted curve at half-maximal effect;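 as to activation: HG2L7.5c1 human HepG2 liver cells with stably integrated DRE-driven firefly reporter; series mostly up to about 70 µM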
# Sequence of Aryl hydrocarbon receptor (Homo sapiens) (P35869 whole entry, looked up): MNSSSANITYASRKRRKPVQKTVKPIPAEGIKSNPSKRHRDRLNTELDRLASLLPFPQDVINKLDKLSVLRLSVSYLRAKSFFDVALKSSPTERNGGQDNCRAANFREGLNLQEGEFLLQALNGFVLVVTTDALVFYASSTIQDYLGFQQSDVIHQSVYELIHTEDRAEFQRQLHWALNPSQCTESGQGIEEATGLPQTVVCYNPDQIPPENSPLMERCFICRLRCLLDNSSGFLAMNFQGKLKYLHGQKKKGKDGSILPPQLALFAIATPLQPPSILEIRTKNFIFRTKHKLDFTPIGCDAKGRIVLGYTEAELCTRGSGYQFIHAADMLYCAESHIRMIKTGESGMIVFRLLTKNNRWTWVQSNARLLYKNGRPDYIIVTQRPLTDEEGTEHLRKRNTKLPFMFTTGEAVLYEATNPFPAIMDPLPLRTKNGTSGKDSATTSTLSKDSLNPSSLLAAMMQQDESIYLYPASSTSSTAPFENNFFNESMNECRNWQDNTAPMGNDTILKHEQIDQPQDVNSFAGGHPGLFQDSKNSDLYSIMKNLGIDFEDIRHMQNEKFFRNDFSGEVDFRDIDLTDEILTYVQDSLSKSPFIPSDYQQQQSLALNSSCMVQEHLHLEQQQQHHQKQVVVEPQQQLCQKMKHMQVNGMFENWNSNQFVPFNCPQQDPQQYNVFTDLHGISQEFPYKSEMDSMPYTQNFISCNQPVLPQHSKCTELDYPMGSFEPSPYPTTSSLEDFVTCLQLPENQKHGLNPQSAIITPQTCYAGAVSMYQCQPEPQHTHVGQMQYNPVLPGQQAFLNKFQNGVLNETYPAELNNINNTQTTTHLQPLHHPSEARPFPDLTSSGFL
# In short: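 Luminescence (ONE-Glo) from a dioxin-responsive-element luciferase reporter in HG2L7.5c1 HepG2 cells after 24 hr compound exposure at 37C; viability measured by CellTiter-Fluor fluorescence beforehand.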
# [13] = biological target: Estrogen receptor (Homo sapiens) (UniProt P03372); experiment: qHTS assay to identify small molecule agonists of the estrogen receptor alpha (ER-alpha) signaling pathway (AID 743075; calls by dose curve;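 also: HEK293 GripTite cells with ER-alpha and UAS-driven beta-lactamase reporter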)
# Sequence of Estrogen receptor (Homo sapiens) (P03372 whole entry, looked up): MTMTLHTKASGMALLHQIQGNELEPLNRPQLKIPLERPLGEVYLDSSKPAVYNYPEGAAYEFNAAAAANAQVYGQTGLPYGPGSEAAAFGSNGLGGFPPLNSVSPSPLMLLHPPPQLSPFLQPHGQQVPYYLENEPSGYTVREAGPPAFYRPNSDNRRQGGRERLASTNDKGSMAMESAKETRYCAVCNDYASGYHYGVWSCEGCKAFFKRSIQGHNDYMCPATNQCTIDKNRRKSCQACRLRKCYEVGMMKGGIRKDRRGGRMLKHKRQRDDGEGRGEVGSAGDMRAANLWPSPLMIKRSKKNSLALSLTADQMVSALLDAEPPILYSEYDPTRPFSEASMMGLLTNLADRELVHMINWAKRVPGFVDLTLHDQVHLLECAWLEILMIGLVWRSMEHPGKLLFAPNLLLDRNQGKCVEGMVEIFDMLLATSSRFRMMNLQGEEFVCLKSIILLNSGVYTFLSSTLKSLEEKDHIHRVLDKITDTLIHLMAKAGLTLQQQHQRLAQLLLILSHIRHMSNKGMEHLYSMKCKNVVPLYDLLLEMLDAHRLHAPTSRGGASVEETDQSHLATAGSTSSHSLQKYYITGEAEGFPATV
# [14] = biological target: Estrogen receptor (Homo sapiens) (UniProt P03372); experiment: qHTS assay to identify small molecule antagonists of the estrogen receptor alpha (ER-alpha) signaling pathway (AID 743069; active = well fitted curve in the direction sought with a large enough effect in the signal ratio in the repeat runs, not every such curve was filed as active; the % refers to the signal ratio)
# In short: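 A 17beta-estradiol challenge was applied right after compound transfer to ER-alpha-UAS-bla HEK293 cells previously kept in charcoal-stripped serum. Plates stood 18 hr at 37C and 5% CO2; fluorescence was read following 2 hr FRET substrate loading at room temperature.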
# [15] = biological target: Estrogen receptor (Homo sapiens) (UniProt P03372); experiment: qHTS assay to identify small molecule agonists of the estrogen receptor alpha (ER-alpha) signaling pathway using the BG1 cell line (AID 743079); also: nearly all actives have a fitted effect of over 20% in size; also: potency is read from the fitted curve at half-maximal effect
# [16] = qHTS assay to identify small molecule antagonists of the estrogen receptor alpha (ER-alpha) signaling pathway using the BG1 cell line (AID 743080; calls by dose curve;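 also: BG1 cells stimulated with 17beta-estradiol alongside compound; nearly all actives have a fitted effect of over 25% in size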; also: potency is read from the fitted curve at half-maximal effect)
# In short: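 BG1-Luc-4E2 cells (endogenous full-length ER-alpha, 4xERE luciferase) hormone-starved 5 days in charcoal-stripped FBS, plated 4,000/well for 24 h, then compound plus 17beta-estradiol for 21.5 h at 37 C; ONE-Glo luminescence read.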
# [17] = biological target: Peroxisome proliferator-activated receptor gamma (Homo sapiens) (UniProt P37231); experiment: qHTS assay to identify small molecule antagonists of the peroxisome proliferator-activated receptor gamma (PPARg) signaling pathway (AID 743191; calls by dose curve; also: series mostly up to about 63 µM; nearly all actives have a fitted effect of over 30% in size)
# In short: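 GeneBLAzer PPARg UAS-bla HEK293H cells carrying a UAS-driven beta-lactamase reporter were plated at 3000 cells/well, preincubated 5 h at 37C, then given compound for 17 h at 37C; LiveBLAzer B/G FRET substrate was read after 1 h at room temperature.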
# [18] = qHTS assay to identify small molecule antagonists of the thyroid receptor (TR) signaling pathway (AID 743065); also: nearly all actives have a fitted effect of over 55% in size; also: potency is read from the fitted curve at half-maximal effect
# In short: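 GH3.TRE-Luc rat pituitary cells carrying two TR response elements driving luciferase were plated for 4 h, given compound plus 1 nM T3 (final), and incubated 23.5 h at 37 C. ONE-Glo luminescence measured reporter inhibition; CellTiter-Fluor fluorescence tracked cytotoxicity.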
SMILES,Potency [1],outcome [2],Potency [3],Potency [4],Potency [5],Potency [6],Potency [7],Potency [8],Potency [9],outcome [10],Potency (Aromatase (Homo sapiens)),Potency [11],Potency [12],Potency [13],Potency [14],Potency [15],Potency [16],Potency [17],Potency [18]
COc1cc(C(C)(C)C)c(O)c(C(C)(C)C)c1,inactive,inactive,inactive,inactive,inactive,inactive,inactive,inactive,inactive,inactive,,,,,,,,,
Cc1cc(CC(=O)O)c(C)n1-c1ccc(Cl)cc1,inactive,inactive,inactive,inactive,,inactive,,inactive,inactive,inactive,inactive,inactive,inactive,,,,,,
Cc1ccc2c(ccc3ccccc32)c1,,inactive,inactive,inactive,inactive,,inactive,inactive,inactive,inactive,inactive,inactive,inactive,inactive,,,,,
CCN1CCC[C@H]1CNC(=O)c1c(OC)ccc(Br)c1OC,,inactive,inactive,inactive,inactive,inactive,inactive,inactive,inactive,inactive,inactive,inactive,inactive,inactive,inactive,inactive,inactive,inactive,
CC(=O)N(CC(=O)N(C)C)c1ccccc1,,,,,,inactive,,inactive,inactive,inactive,,,,,,,,,
CC(Cc1cccc(C(F)(F)F)c1)NCCOC(=O)c1ccccc1 (stereo unspecified),,inactive,inactive,,inactive,23.7 µM (active),,23.7 µM (active),23.7 µM (active),,29.8 µM (active),,inactive,,,,,,
CCCCC(CC)COCCCN (stereo unspecified),inactive,inactive,inactive,inactive,,inactive,inactive,inactive,inactive,,inactive,inactive,inactive,inactive,inactive,,inactive,,
C=CC(C)(CCC=C(C)C)OC(=O)c1ccccc1 (stereo unspecified),inactive,inactive,inactive,inactive,,inactive,inactive,inactive,,,,,,,,,,,
O=[N+]([O-])c1cc[n+]([O-])cc1,inactive,inactive,inactive,,inactive,,,30.6 µM (active),,inactive,,,inactive,inactive,,,,,
CCC(C)N(C)C(=O)c1cc2ccccc2c(-c2ccccc2Cl)n1 (stereo unspecified),inactive,inactive,inactive,inactive,,inactive,,inactive,inactive,inactive,,,inactive,inactive,,inactive,inactive,inactive,35.2 µM (active)
CC1(C)CCC(C)(C)c2cc(NC(=O)c3ccc(C(=O)O)cc3)ccc21,inactive,inactive,inactive,inactive,inactive,inactive,,inactive,inactive,,,inactive,inactive,,,,,,21.1 µM (active)
CNCC[C@@H](Oc1ccccc1C)c1ccccc1,,inactive,inactive,,,inactive,,inactive,,inactive,inactive,inactive,,inactive,inactive,inactive,inactive,,23.7 µM (active)
O=C1Nc2cc(Cl)ccc2Oc2ccccc21,,,,,,,,inactive,inactive,inactive,,,,,,,,inactive,
CCOc1ccc2[nH]cc(C(=O)NCc3ccccc3)c(=O)c2n1,inactive,inactive,inactive,inactive,inactive,inactive,15.4 µM (active),inactive,inactive,inactive,61.1 µM (active),inactive,,inactive,inactive,,,inactive,
CC(=O)c1ccc2c(c1)[C@H](NC(=O)c1ccc(F)cc1)[C@@H](O)C(C)(C)O2,inactive,inactive,inactive,inactive,inactive,inactive,,inactive,inactive,inactive,inactive,,inactive,,,,,,inactive
CCN(CC)CCOc1ccc2c(c1)C(=O)c1cc(OCCN(CC)CC)ccc1-2,inactive,inactive,,,inactive,29.8 µM (active),,inactive,inactive,inactive,inactive,inactive,inactive,,,,,inactive,
CC(=O)OC/C=C/c1ccccc1,inactive,inactive,inactive,inactive,inactive,inactive,inactive,inactive,inactive,inactive,inactive,inactive,,,,,,,inactive
N#Cc1cc2ccccc2c2ccccc12,inactive,inactive,inactive,inactive,inactive,inactive,,inactive,inactive,inactive,inactive,inactive,61.4 µM (active),inactive,,inactive,inactive,,inactive
CC(=O)O[C@H]1C[C@@H]2CC[C@@H]3[C@H](CC[C@@]4(C)[C@H]3C[C@H]([N+]3(C)CCCCC3)[C@@H]4OC(C)=O)[C@@]2(C)C[C@@H]1N1CCCCC1,,inactive,inactive,inactive,inactive,inactive,inactive,inactive,,inactive,inactive,inactive,,inactive,inactive,33.5 µM (active),inactive,inactive,
CN1CCC(OC(c2ccccc2)c2ccccc2)CC1,inactive,inactive,inactive,inactive,inactive,inactive,inactive,inactive,inactive,inactive,inactive,inactive,inactive,inactive,inactive,,inactive,,
O=C(CC(=O)c1ccccc1)c1ccccc1,inactive,inactive,inactive,inactive,inactive,,23.3 µM (active),inactive,inactive,inactive,inactive,inactive,65.7 µM (active),,,,,,inactive
CC(C)(C)c1cc(CO)cc(C(C)(C)C)c1O,inactive,,inactive,inactive,inactive,inactive,31.2 µM (active),inactive,inactive,inactive,,inactive,inactive,inactive,,,69.9 µM (active),inactive,62.3 µM (active)
CC(C)(Oc1ccc(Cl)cc1)C(=O)OCCCOC(=O)C(C)(C)Oc1ccc(Cl)cc1,,,,,,inactive,inactive,inactive,inactive,inactive,,,,,,,,,
O=C(O)/C=C/c1cnc[nH]1,inactive,inactive,inactive,inactive,inactive,,inactive,inactive,inactive,inactive,inactive,inactive,,,,,,inactive,inactive
